# Data taken from PubChem BioAssay AID1159580 (chemical genetic matrix, 2015).
# Out of some 5,500 compounds screened, about 2,000 (36%) were called active. Not shown: some 18% with an inconclusive outcome. The list shows a part of the results. Values without a mark were called inactive. No stated cut-off is given here; in the data, active means normalized growth mostly below about 0.91 (no sharp cut-off); inconclusive means no clear call, values can overlap the other calls; inactive means mostly above about 0.92.
# Assay: chemical genetic growth profiling, strain panel (AID 1159580);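 further: tested at 20 µM; growth read once vehicle control cultures reached saturation at 30 °C; 1 = growth at the plate median or of vehicle wells; lower values mean less growth of the strain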
# Conditions: growth OD
compound,measurement,setting,value
C=CC(C1=CC(=O)C(OC)=CC1=O)c1ccc(OC)cc1 (configuration not stated),normalized growth,"S. cerevisiae deletion strains, locus YJR066W, strain TOR1, hits give low values",0.94
same,normalized growth,"S. cerevisiae deletion strains, locus YJR075W, strain HOC1, hits give low values",0.859 (active)
same,normalized growth,"S. cerevisiae deletion strains, locus YKL009W, strain mrt4, hits give low values",0.944
same,normalized growth,"S. cerevisiae deletion strains, locus YKL068W, hits give low values",0.976
same,normalized growth,"S. cerevisiae deletion strains, locus YKL085W, strain MDH1 (second series), hits give low values",0.966
same,normalized growth,"S. cerevisiae deletion strains, locus YKL085W, strain MDH1, hits give low values",0.966
same,normalized growth,"S. cerevisiae deletion strains, locus YKL160W, strain elf1, hits give low values",0.741 (active)
same,normalized growth,"S. cerevisiae deletion strains, locus YKL190W, strain CNB1, hits give low values",0.947
same,normalized growth,"S. cerevisiae deletion strains, locus YKR001C, strain vps1, hits give low values",0.814 (active)
same,normalized growth,"S. cerevisiae deletion strains, locus YKR026C, strain gcn3, hits give low values",0.967
same,normalized growth,"S. cerevisiae deletion strains, locus YKR091W, strain srl3, hits give low values",0.998
same,normalized growth,"S. cerevisiae deletion strains, locus YLL001W, strain dnm1, hits give low values",0.907
same,normalized growth,"S. cerevisiae deletion strains, locus YLL026W, hits give low values",0.839 (active)
same,normalized growth,"S. cerevisiae deletion strains, locus YLL041C, strain sdh2, hits give low values",0.955
same,normalized growth,"S. cerevisiae deletion strains, locus YLR027C, strain aat2, hits give low values",0.759 (active)
same,normalized growth,"S. cerevisiae deletion strains, locus YLR039C, strain RIC1, hits give low values",0.819
same,normalized growth,"S. cerevisiae deletion strains, locus YLR058C, strain SHM2, hits give low values",0.952
same,normalized growth,"S. cerevisiae deletion strains, locus YLR102C, strain apc9, hits give low values",0.945
same,normalized growth,"S. cerevisiae deletion strains, locus YLR113W, strain HOG1, hits give low values",0.958
same,normalized growth,"S. cerevisiae deletion strains, locus YLR221C, strain rsa3, hits give low values",0.701 (active)
same,normalized growth,"S. cerevisiae deletion strains, locus YLR258W, strain gsy2, hits give low values",0.849 (active)
same,normalized growth,"S. cerevisiae deletion strains, locus YLR262C, strain YPT6 (second series), hits give low values",0.39 (active)
same,normalized growth,"S. cerevisiae deletion strains, locus YLR262C, strain YPT6, hits give low values",0.71
same,normalized growth,"S. cerevisiae deletion strains, locus YLR268W, strain sec22, hits give low values",0.87 (active)
same,normalized growth,"S. cerevisiae deletion strains, locus YLR320W, strain mms22, hits give low values",0.276 (active)
same,normalized growth,"S. cerevisiae deletion strains, locus YLR330W, strain CHS5, hits give low values",0.968
same,normalized growth,"S. cerevisiae deletion strains, locus YLR342W, strain FKS1 (second series), hits give low values",0.674 (active)
same,normalized growth,"S. cerevisiae deletion strains, locus YLR342W, strain FKS1, hits give low values",0.914
same,normalized growth,"S. cerevisiae deletion strains, locus YLR357W, strain rsc2, hits give low values",1.07
same,normalized growth,"S. cerevisiae deletion strains, locus YLR370C, strain arc18, hits give low values",0.864 (active)
same,normalized growth,"S. cerevisiae deletion strains, locus YLR371W, strain rom2, hits give low values",0.941
same,normalized growth,"S. cerevisiae deletion strains, locus YLR384C, strain iki3, hits give low values",0.974
same,normalized growth,"S. cerevisiae deletion strains, locus YLR418C, strain cdc73, hits give low values",0.783 (active)
same,normalized growth,"S. cerevisiae deletion strains, locus YML016C, strain PPZ1, hits give low values",0.973
same,normalized growth,"S. cerevisiae deletion strains, locus YML032C, strain rad52, hits give low values",0.855 (active)
same,normalized growth,"S. cerevisiae deletion strains, locus YML120C, strain ndi1, hits give low values",0.911 (active)
same,normalized growth,"S. cerevisiae deletion strains, locus YML124C, strain tub3, hits give low values",0.949
same,normalized growth,"S. cerevisiae deletion strains, locus YMR058W, strain fet3, hits give low values",0.84 (active)
same,normalized growth,"S. cerevisiae deletion strains, locus YMR078C, strain ctf18, hits give low values",0.914
same,normalized growth,"S. cerevisiae deletion strains, locus YMR125W, strain sto1, hits give low values",0.779 (active)
same,normalized growth,"S. cerevisiae deletion strains, locus YMR129W, hits give low values",1
same,normalized growth,"S. cerevisiae deletion strains, locus YMR205C, strain PFK2, hits give low values",0.715 (active)
same,normalized growth,"S. cerevisiae deletion strains, locus YMR223W, strain ubp8, hits give low values",0.851 (active)
same,normalized growth,"S. cerevisiae deletion strains, locus YMR263W, strain SAP30, hits give low values",0.946
same,normalized growth,"S. cerevisiae deletion strains, locus YMR307W, strain GAS1, hits give low values",0.793
same,normalized growth,"S. cerevisiae deletion strains, locus YNL067W, strain RPL9B, hits give low values",0.947
same,normalized growth,"S. cerevisiae deletion strains, locus YNL071W, strain lat1, hits give low values",0.15 (active)
same,normalized growth,"S. cerevisiae deletion strains, locus YNL128W, strain TEP1, hits give low values",0.942
same,normalized growth,"S. cerevisiae deletion strains, locus YNL153C, strain GIM3, hits give low values",0.983
same,normalized growth,"S. cerevisiae deletion strains, locus YNL183C, strain NPR1, hits give low values",0.972
same,normalized growth,"S. cerevisiae deletion strains, locus YNL209W, strain ssb2, hits give low values",0.939
same,normalized growth,"S. cerevisiae deletion strains, locus YNL233W, strain BNI4, hits give low values",0.862 (active)
same,normalized growth,"S. cerevisiae deletion strains, locus YNL248C, strain rpa49, hits give low values",0.727 (active)
same,normalized growth,"S. cerevisiae deletion strains, locus YNL250W, strain rad50, hits give low values",0.944
same,normalized growth,"S. cerevisiae deletion strains, locus YNL271C, strain bni1, hits give low values",0.957
same,normalized growth,"S. cerevisiae deletion strains, locus YNL298W, strain CLA4, hits give low values",0.928
same,normalized growth,"S. cerevisiae deletion strains, locus YNL307C, strain MCK1, hits give low values",0.412 (active)
same,normalized growth,"S. cerevisiae deletion strains, locus YNL322C, strain KRE1 (second series), hits give low values",0.996
same,normalized growth,"S. cerevisiae deletion strains, locus YNL322C, strain KRE1, hits give low values",0.966
same,normalized growth,"S. cerevisiae deletion strains, locus YNR049C, strain mso1, hits give low values",0.962
same,normalized growth,"S. cerevisiae deletion strains, locus YNR052C, strain pop2, hits give low values",0.901 (active)
same,normalized growth,"S. cerevisiae deletion strains, locus YOL006C, strain TOP1, hits give low values",0.669
same,normalized growth,"S. cerevisiae deletion strains, locus YOL012C, strain htz1",0.791
same,normalized growth,"S. cerevisiae deletion strains, locus YOL147C, strain pex11, hits give low values",0.903 (active)
same,normalized growth,"S. cerevisiae deletion strains, locus YOR001W, strain rrp6, hits give low values",0.844 (active)
same,normalized growth,"S. cerevisiae deletion strains, locus YOR061W, strain CKA2, hits give low values",0.962
same,normalized growth,"S. cerevisiae deletion strains, locus YOR069W, strain VPS5, hits give low values",0.962
same,normalized growth,"S. cerevisiae deletion strains, locus YOR070C, strain gyp1, hits give low values",0.817 (active)
same,normalized growth,"S. cerevisiae deletion strains, locus YOR080W, strain dia2, hits give low values",1
same,normalized growth,"S. cerevisiae deletion strains, locus YOR083W, strain WHI5, hits give low values",0.788 (active)
same,normalized growth,"S. cerevisiae deletion strains, locus YOR106W, strain vam3, hits give low values",0.642 (active)
same,normalized growth,"S. cerevisiae deletion strains, locus YOR136W, strain idh2, hits give low values",0.919 (active)
same,normalized growth,"S. cerevisiae deletion strains, locus YOR144C, strain elg1, hits give low values",0.956
same,normalized growth,"S. cerevisiae deletion strains, locus YOR184W, strain ser1, hits give low values",0.738 (active)
same,normalized growth,"S. cerevisiae deletion strains, locus YOR231W, strain MKK1, hits give low values",1.03
same,normalized growth,"S. cerevisiae deletion strains, locus YOR265W, strain rbl2, hits give low values",0.945
same,normalized growth,"S. cerevisiae deletion strains, locus YOR270C, strain vph1, hits give low values",0.416 (active)
same,normalized growth,"S. cerevisiae deletion strains, locus YOR290C, strain snf2, hits give low values",0.851 (active)
same,normalized growth,"S. cerevisiae deletion strains, locus YOR316C, strain cot1, hits give low values",0.947
same,normalized growth,"S. cerevisiae deletion strains, locus YPL051W, strain arl3, hits give low values",0.657 (active)
same,normalized growth,"S. cerevisiae deletion strains, locus YPL055C, strain LGE1, hits give low values",0.869
same,normalized growth,"S. cerevisiae deletion strains, locus YPL078C, strain atp4, hits give low values",0.802 (active)
same,normalized growth,"S. cerevisiae deletion strains, locus YPL106C, strain sse1, hits give low values",1.03
same,normalized growth,"S. cerevisiae deletion strains, locus YPL240C, strain hsp82, hits give low values",0.851 (active)
same,normalized growth,"S. cerevisiae deletion strains, locus YPL241C, strain CIN2, hits give low values",0.982
same,normalized growth,"S. cerevisiae deletion strains, locus YPL256C, strain CLN2, hits give low values",1.08
same,normalized growth,"S. cerevisiae deletion strains, locus YPR119W, strain clb2, hits give low values",0.944
same,normalized growth,"S. cerevisiae deletion strains, locus YPR141C, strain kar3, hits give low values",0.963
same,normalized growth,"S. cerevisiae deletion strains, locus YPR163C, strain tif3, hits give low values",0.8 (active)
same,normalized growth,"S. cerevisiae deletion strains, locus YPR167C, strain met16, hits give low values",0.95
same,normalized growth,"S. cerevisiae deletion strains, strain wtn01, hits give low values",0.877 (active)
same,normalized growth,"S. cerevisiae strains, strain wild type, hits give low values",0.886 (active)
